Data: the supplement of paper PMC6555819

Experiments:
Experiment in all cases: PBM binding z-score (relative to random genomic background probes); higher = stronger binding; sequences stand for … in GC…GCGATTGACAGCGTAGAATGAAGG
[1] = tested on: FXR:RXRa (NR concentration 270 nM, RXRa partner concentration 90 nM)
Outline: (§1)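 Antibodies against each partner of ligand-free nuclear receptor dimers (one per run) detected binding on custom Agilent 4×180K protein-binding microarrays after 1 h incubation. The double-stranded probes had 34-nt variable regions carrying direct-repeat seeds, single-nucleotide variants, half-site ablations and random human genomic background sequences. Binding z-scores, from regression-normalized fluorescence, use the random background probes as reference.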

[2] = tested on: LXRa:RXRa (NR concentration 270 nM, RXRa partner concentration 90 nM)
Outline: as §1

[3] = tested on: LXRa homodimer (NR concentration 270 nM)
Outline: as §1

[4] = tested on: LXRb:RXRa (NR concentration 270 nM, RXRa partner concentration 90 nM)
Outline: as §1

[5] = tested on: LXRb homodimer (NR concentration 270 nM)
Outline: as §1

[6] = tested on: PPARa:RXRa (NR concentration 270 nM, RXRa partner concentration 90 nM)
Outline: as §1

[7] = tested on: PPARg:RXRa (NR concentration 180 nM, RXRa partner concentration 90 nM)
Outline: as §1

[8] = tested on: PPARg:RXRa 270nM:90nM, anti-RXR (NR concentration 270 nM, RXRa partner concentration 90 nM)
Outline: as §1

[9] = tested on: PPARg:RXRa 30nM:10nM, anti-RXR (NR concentration 30 nM, RXRa partner concentration 10 nM)
Outline: as §1

[10] = tested on: PPARg:RXRa 90nM:30nM, anti-RXR (NR concentration 90 nM, RXRa partner concentration 30 nM)
Outline: as §1

[11] = tested on: PPARg:RXRa DBDmut IVT, anti-RXR (DBD mutation: RXRa K156A/R161A, NR concentration 270 nM, RXRa partner concentration 90 nM)
Outline: as §1

[12] = tested on: PPARg:RXRa IVT, anti-PPARg (NR concentration 270 nM, RXRa partner concentration 90 nM)
Outline: as §1

[13] = tested on: PPARg DBDmut:RXRa IVT, anti-PPARg (DBD mutation: PPARg1 K132A/R137A, NR concentration 270 nM, RXRa partner concentration 90 nM)
Outline: as §1

[14] = tested on: PPARg DBDmut IVT, anti-PPARg (DBD mutation: PPARg1 K132A/R137A, NR concentration 270 nM)
Outline: as §1

[15] = tested on: PPARg homodimer (NR concentration 180 nM)
Outline: as §1

[16] = tested on: PXR:RXRa (NR concentration 270 nM, RXRa partner concentration 90 nM)
Outline: as §1

[17] = tested on: PXR homodimer (NR concentration 270 nM)
Outline: as §1

[18] = tested on: RARa:RXR (NR concentration 270 nM, RXRa partner concentration 90 nM)
Outline: as §1

[19] = tested on: RARa homodimer (NR concentration 270 nM)
Outline: as §1

[20] = tested on: RARb:RXRa (NR concentration 270 nM, RXRa partner concentration 90 nM)
Outline: as §1

Sequence	PBM binding z-score [1]	PBM binding z-score [2]	PBM binding z-score [3]	PBM binding z-score [4]	PBM binding z-score [5]	PBM binding z-score [6]	PBM binding z-score [7]	PBM binding z-score [8]	PBM binding z-score [9]	PBM binding z-score [10]	PBM binding z-score [11]	PBM binding z-score [12]	PBM binding z-score [13]	PBM binding z-score [14]	PBM binding z-score [15]	PBM binding z-score [16]	PBM binding z-score [17]	PBM binding z-score [18]	PBM binding z-score [19]	PBM binding z-score [20]
ACTTACGGGTCAACGAGGTTGTAGCACGCGTATA	6.76	4.66	0.172	4	0.502	5.6	5.04	4.93	1.89	3.69	3.1	3.83	2.28	1.73	3.47	4.95	1.29	5.07	0.713	4.04
TCTGGTAGATCAAGCAGGTTAAGAAAGCCTGAGT	-0.292	-0.109	-0.642	0.00998	-1.25	0.171	-0.556	0.81	2.17	1.5	1.17	-0.178	-0.408	-0.683	-0.462	0.159	0.156	0.213	-0.519	-0.0969
TAGCCTAGGTCATTCACGGGCCAGTATAGAAAGC	4.64	3.74	0.702	2.48	0.779	3.36	2.05	2.19	0.448	1.74	1.89	2.6	1.17	0.147	2.35	2.01	-0.0937	2.84	0.0278	3.69
AGTTAAAGTTCATCTAGGTAACGTAAGATATGCT	6.36	6.33	5.76	3.75	2.33	4.67	4.77	4.99	2	4.03	1.51	3.39	1.68	1.41	2.77	4.75	6.53	3.23	2.39	4.79
TCGAGTAGGTTACCAAAGGGGCATTCAGCTTTCT	0.363	3.05	-0.577	1.61	-0.557	1.41	0.576	1.33	0.963	1.22	3	2.74	0.155	0.119	0.4	0.735	-0.508	0.81	-0.941	1.37
CAAACTAGGTCACCGGAAGGTCAAAGTACGCATG	6.81	6.23	5.23	5.83	1.75	6.36	9.91	8.16	6.57	7.9	8.79	8.9	4.79	1.89	9.62	6.54	1.85	8.16	4.07	5.38
TAGCCCAGGTCATGCGGGCCAGTATAGTGTCGGC	4.35	3.42	0.136	1.9	-0.0451	3.8	2.55	2.55	0.267	1.35	0.638	2.57	-0.0508	-0.838	0.868	2.52	0.093	3.04	-0.161	3.74
TCTCGGAGGACACGCAAGGTCAGAGCTCGACATC	1.49	2.26	1.31	1.58	-0.475	2.1	0.475	1.39	2.16	1.64	1.62	1.03	-0.531	-0.649	0.657	2.67	0.389	2.61	0.379	3.4
ACTCGGAGGACAAAGGTCAGAGCTACGCCAGTGA	4.09	4.15	1.61	3.4	0.202	4.93	7.6	7.06	5.63	7.83	0.692	3.72	0.709	0.127	3.04	3.91	0.0188	5.19	2.21	4.44
AGTCAAAGTTCACTAGGTAACGTATGATTCAGCT	4.96	4.91	2.85	3.16	1.09	4.64	7.19	6.52	3	5.54	2.65	4.66	1.13	1.39	2.15	3.83	2.69	2.93	1.04	4.76
ATACCATGGTGATCGTGAGGTCGTTGATACTAAC	0.952	0.604	0.284	1.08	-0.16	0.884	0.301	-0.0472	0.115	0.0761	-0.0684	0.0915	-0.0138	0.737	0.319	1.75	1.17	1.27	-0.088	0.235
TCGAGTGGGTTAGGGGCATTCAGAATGGCGTCGA	0.437	0.401	0.0912	1.41	0.759	1.46	0.402	1.73	0.9	1.31	1.25	0.919	-0.337	-0.345	0.908	1.04	0.501	0.739	0.24	0.943
AGTATTAGTTGAGACGAGGGCAACCGATAGGTTG	0.842	0.556	0.129	0.258	0.115	0.567	0.552	0.313	0.0784	0.559	-0.068	0.769	0.458	0.336	0.923	1.63	0.87	1.01	1.25	1.2
CGTTCAAGGTCAATGCTAGGTCAGTGAAAGCATT	7.47	5.78	2.89	4.36	1.24	5.27	4.81	5.15	1.88	3.91	4.31	4.8	0.872	0.0991	7.93	5.3	1.78	6.62	2.61	5.22
